Measurements reported in PubChem BioAssay (NCATS).
Records with an inconclusive call do not appear. Active and inactive are the calls of the source. Unless noted, the call rests on the fitted dose curve; in most records, active means well fitted cell-killing curve with a large enough effect; inconclusive means small, poorly fitted or top-dose-only effect; inactive means flat fitted curve, though single readings scatter.

What was measured:
[1] = Cell Viability - LYMP2-025 (AID 976);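 further: series mostly up to about 92 µM; plate controls were DMSO only for no effect and tetraoctylammonium bromide control for full effect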
How it was run: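 Acute cytotoxicity is scored as a concentration-dependent fall in intracellular ATP, measured by luciferase luminescence, in human lymphoblastoid LYMP2-025 cells exposed to compound for 24 hours at 37 C. AC50 values come from standard Hill fits.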

[2] = Cell Viability - LYMP2-002 (AID 977);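 further: series mostly up to about 92 µM; compound exposure lasted 24 h at 37 °C; plate controls were DMSO only for no effect and 92 µM tetraoctylammonium bromide for full effect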
How it was run: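 In this qHTS viability screen, 2500 human lymphoblastoid cells per well receive compound for 24 hr at 37 C, and luciferase-based ATP luminescence gives the viability signal. Tetraoctylammonium bromide serves as positive control.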

[3] = Cell Viability - LYMP2-008 (AID 980); further: on the % scale 0 is the no-effect control and ±100 the full control effect; nearly all actives have a fitted effect of over 60% in size
How it was run: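 Cells seeded at 2500/well and rested 5 hr at 37 C; compounds added over a concentration range and incubated 24 hr at 37 C; CellTiter-Glo added, 30 min at room temperature; luminescence read and AC50 fitted with Hill model.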

[4] = Cell Viability - LYMP2-010 (AID 981); further: on the % scale 0 is the no-effect control and ±100 the full control effect; nearly all actives have a fitted effect of over 55% in size
How it was run: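 Steps: seed 2500 LYMP2-010 cells per well; incubate 5 hr at 37 C; add compound; incubate 24 hr at 37 C; add CellTiter-Glo, wait 30 min at room temperature; read luminescence. Concentration-response fitted to Hill equation for AC50.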

[5] = Cell Viability - LYMP2-012 (AID 982);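 further: cellular ATP by luciferase luminescence where a drop means cytotoxicity; cells exposed to compound for one day before reading; 0% = DMSO only and full loss = 92 µM tetraoctylammonium bromide; nearly all actives have a fitted effect of over 55% in size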
[6] = Cell Viability - LYMP2-014 (AID 983);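 further: series mostly up to about 92 µM; plate controls were DMSO only for no effect and 92 µM tetraoctylammonium bromide for full effect; nearly all actives have a fitted effect of over 50% in size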
How it was run: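 Cells are plated at 2500/well and left 5 hr at 37 C. Compounds are added across a concentration range and incubated 24 hr at 37 C in complete medium. CellTiter-Glo is added, and luminescence is read after 30 min at room temperature.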

[7] = Cell Viability - LYMP2-016 (AID 984); further: on the % scale 0 is the no-effect control and ±100 the full control effect; nearly all actives have a fitted effect of over 55% in size
How it was run: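 Human lymphoblastoid cells (LYMP2-016), 2500/well in complete medium, preincubated 5 hr at 37 C, then compound-treated 24 hr at 37 C. Intracellular ATP read by CellTiter-Glo luminescence after 30 min at room temperature; AC50 from Hill-equation concentration-response fits.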

[8] = Cell Viability - LYMP2-018 (AID 985);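 further: compound exposure lasted 24 hr at 37 °C; plate controls were DMSO only for no effect and tetraoctylammonium bromide at 92 µM for full effect; nearly all actives have a fitted effect of over 50% in size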
How it was run: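 Seed 2500 lymphoblastoid cells per well, incubate 5 hr at 37 C, add compound and incubate 24 hr at 37 C, add CellTiter-Glo, wait 30 min at room temperature, then read luminescence.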

[9] = Cell Viability - LYMP2-020 (AID 986);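 further: series mostly up to about 92 µM; plate controls were DMSO only for no effect and tetraoctylammonium bromide at 92 µM for full effect; nearly all actives have a fitted effect of over 55% in size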
How it was run: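 Seed 2500 cells per well and incubate 5 hr at 37 C. Add compounds at a concentration series and incubate 24 hr at 37 C. Add CellTiter-Glo, wait 30 min at RT, read luminescence, and fit a Hill curve for AC50.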

[10] = Cell Viability - LYMP2-022 (AID 987)
How it was run: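 Cells were seeded at 2500 per well, rested 5 hr at 37 C, and treated with titrated compounds for 24 hr at 37 C. Cellular ATP was then quantified by luciferase luminescence, and AC50 values were derived from Hill-modelled concentration-response curves.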

[11] = Cell Viability - LYMP2-024 (AID 988);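 further: plate controls were DMSO only for no effect and 92 µM tetraoctylammonium bromide for full effect; nearly all actives have a fitted effect of over 60% in size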
How it was run: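 qHTS cytotoxicity, human lymphoblastoid line, complete medium; 24 h cpd treatment, 37 C; CellTiter-Glo ATP luminescence readout; tetraoctylammonium bromide positive control; AC50 via Hill fit.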

[12] = Cell Viability - LYMP2-026 (AID 989); further: on the % scale 0 is the no-effect control and ±100 the full control effect; nearly all actives have a fitted effect of over 50% in size
How it was run: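 Cells are seeded at 2500 per well and held 5 hr at 37 C. Compounds are added in concentration series for 24 hr, then CellTiter-Glo reagent is applied and luminescence read.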

[13] = Cell Viability - LYMP1-002 - Assay at 24 hr (AID 993); further: on the % scale 0 is the no-effect control and ±100 the full control effect
How it was run: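 Acute toxicity is measured as concentration-dependent loss of cellular ATP in a human lymphoblastoid line (Coriell LYMP1-002) after 24 h treatment in complete medium. ATP is quantified by luciferase luminescence and AC50 derived by Hill modelling.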

[14] = Cell Viability - LYMP1-002 - Assay at 40 hr (AID 994);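 further: 0% = DMSO only and full inhibition = 92 µM tetraoctylammonium bromide; nearly all actives have a fitted effect of over 60% in size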
How it was run: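 Cells are plated at 2500 per well and rested 5 hr at 37 C. Compounds are added and incubated 40 hr at 37 C. CellTiter-Glo reagent is added for 30 min at room temperature before luminescence is read.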

[15] = qHTS Assay for Identification of Small Molecule Inducers of Hypoxia Response (AID 2120; active means well fitted curve in the direction sought with a large enough effect in the signal ratio, with a control signal flat, not every such curve was filed as active; the % refers to the signal ratio; further: 0% is about no effect)
How it was run: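 Cell-based qHTS for reporter induction: hypoxia response element controlled beta-lactamase in ME-180 cells. Compounds incubated 17 h at 37 degrees C; activity from blue/green (460/530 nm) ratio, inducers ranked by AC50.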

[16] = target: Bile acid receptor (Homo sapiens) (UniProt Q96RI1); experiment: qHTS assay for small molecule antagonists of farnesoid X receptor signaling (AID 588526; calls by dose curve; further: on the % scale 0 is the no-effect control and ±100 the full control effect)
How it was run: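 Concentration-response titrations were fitted to the Hill equation for half-maximal inhibition and maximal response, with data normalised to 50 uM chenodeoxycholic acid and DMSO control wells. Cells: FXR-UAS-bla HEK293T, dialyzed FBS.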

[17] = target: Bile acid receptor (Homo sapiens) (UniProt Q96RI1); experiment: qHTS assay for small molecule agonists of farnesoid X receptor signaling (AID 588527; calls by dose curve;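 further: series mostly up to about 77 µM; 0% = vehicle basal and 100% = reference agonist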); settings: HEK293T FXR-UAS-bla, beta-lactamase ratio, 16 h; activation: stronger effect = higher value
How it was run: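 FXR-UAS-bla HEK293T, 10% dialyzed FBS; cpds up to 92 uM titration, 16 h 37 C; CCF4 dye 2 h RT; fluorescence. Normalized to chenodeoxycholic acid 100 uM (100%) and DMSO (0%); Hill fit gives EC50, efficacy.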

[18] = target: Peroxisome proliferator-activated receptor delta (Homo sapiens) (UniProt Q03181); experiment: qHTS assay for small molecule agonists of peroxisome proliferator-activated receptor delta signaling (AID 588534; calls by dose curve;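 further: 0% = DMSO basal wells and 100% = positive control agonist at 10 µM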)
How it was run: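 Agonist-mode qHTS; reporter cells, 5 hrs 37 C pre-incubation; compound titration, 18 hrs 37 C; CCF4 dye, 2 hrs RT; fluorescence read. EC50/efficacy via Hill fit.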

[19] = target: Vitamin D3 receptor (Homo sapiens) (UniProt P11473); experiment: qHTS assay for small molecule antagonists of vitamin D receptor signaling (AID 588541; calls by dose curve;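 further: receptor activated by calcitriol during compound treatment; series mostly up to about 77 µM; on the % scale 0 is the no-effect control and ±100 the full control effect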)
How it was run: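 VDR-UAS-bla HEK293T cells (2000/well, 2% charcoal-stripped FBS) were treated with titrated compounds plus 1-alpha,25-dihydroxyvitamin D3 (50 nM or 3 nM final) for 16 h at 37 C. CCF4 beta-lactamase fluorescence was read; Hill fits gave IC50.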

[20] = target: Vitamin D3 receptor (Homo sapiens) (UniProt P11473); experiment: qHTS assay for small molecule agonists of vitamin D receptor signaling (AID 588543; calls by dose curve;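 further: 0% = DMSO basal and 100% = reference agonist control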)
How it was run: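 GeneBLAzer VDR-UAS-bla HEK293T cells in 2% charcoal-stripped FBS medium were dosed with compound titrations for 16 h at 37 °C; CCF4 β-lactamase readout (405 nm ex, 460/530 nm em). EC50 and efficacy from Hill fits, normalized to 50 nM calcitriol (100%) and DMSO (0%).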

[21] = qHTS assay for small molecule agonists of retinoid X receptor alpha signaling (AID 588544; calls by dose curve;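 on activation: 0% = DMSO basal wells and 100% = reference agonist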); settings: HEK293T RXRa-UAS-bla, beta-lactamase reporter, 18 h; 530 nm emission
[22] = target: Retinoic acid receptor RXR-alpha (Homo sapiens) (UniProt P19793); experiment: as above
Chain of Retinoic acid receptor RXR-alpha (Homo sapiens) (P19793 whole entry, looked up): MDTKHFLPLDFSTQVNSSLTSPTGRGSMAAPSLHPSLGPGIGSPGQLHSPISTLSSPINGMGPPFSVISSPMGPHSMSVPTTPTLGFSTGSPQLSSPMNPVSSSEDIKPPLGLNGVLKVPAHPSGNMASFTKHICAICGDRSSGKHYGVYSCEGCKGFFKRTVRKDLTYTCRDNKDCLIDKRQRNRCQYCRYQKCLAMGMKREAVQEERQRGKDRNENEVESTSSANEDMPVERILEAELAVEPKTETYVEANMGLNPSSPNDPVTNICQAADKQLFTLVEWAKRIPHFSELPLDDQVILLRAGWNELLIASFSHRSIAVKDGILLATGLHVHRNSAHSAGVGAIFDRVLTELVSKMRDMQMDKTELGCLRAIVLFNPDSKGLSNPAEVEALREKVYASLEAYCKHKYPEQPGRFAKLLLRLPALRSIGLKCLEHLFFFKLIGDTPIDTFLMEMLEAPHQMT

Chain of Vitamin D3 receptor (Homo sapiens) (P11473 whole entry, looked up): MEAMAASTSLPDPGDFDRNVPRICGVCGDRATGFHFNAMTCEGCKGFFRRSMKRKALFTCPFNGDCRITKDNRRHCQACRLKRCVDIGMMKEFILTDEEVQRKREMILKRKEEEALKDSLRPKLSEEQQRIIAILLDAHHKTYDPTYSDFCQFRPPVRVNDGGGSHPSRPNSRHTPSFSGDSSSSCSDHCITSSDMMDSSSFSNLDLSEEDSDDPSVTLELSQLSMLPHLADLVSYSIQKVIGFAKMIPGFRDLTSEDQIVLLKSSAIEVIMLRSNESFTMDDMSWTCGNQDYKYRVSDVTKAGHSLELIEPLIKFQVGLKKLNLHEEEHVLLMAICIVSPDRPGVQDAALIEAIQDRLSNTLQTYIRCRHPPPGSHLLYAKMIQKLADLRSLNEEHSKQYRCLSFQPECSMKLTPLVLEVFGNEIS
Chain of Bile acid receptor (Homo sapiens) (Q96RI1 whole entry, looked up): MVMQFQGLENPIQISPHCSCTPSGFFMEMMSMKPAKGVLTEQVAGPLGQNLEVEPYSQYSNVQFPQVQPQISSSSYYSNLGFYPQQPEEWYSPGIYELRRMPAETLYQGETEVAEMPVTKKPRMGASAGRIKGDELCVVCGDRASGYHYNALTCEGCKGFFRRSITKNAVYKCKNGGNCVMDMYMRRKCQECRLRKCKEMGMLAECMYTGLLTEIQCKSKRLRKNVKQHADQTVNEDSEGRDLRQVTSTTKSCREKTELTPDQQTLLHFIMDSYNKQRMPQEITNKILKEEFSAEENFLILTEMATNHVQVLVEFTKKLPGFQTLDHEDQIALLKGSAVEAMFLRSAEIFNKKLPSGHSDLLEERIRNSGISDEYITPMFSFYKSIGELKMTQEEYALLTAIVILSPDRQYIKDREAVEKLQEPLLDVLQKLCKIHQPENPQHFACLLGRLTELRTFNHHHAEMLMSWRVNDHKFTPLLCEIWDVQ
Chain of Peroxisome proliferator-activated receptor delta (Homo sapiens) (Q03181 whole entry, looked up): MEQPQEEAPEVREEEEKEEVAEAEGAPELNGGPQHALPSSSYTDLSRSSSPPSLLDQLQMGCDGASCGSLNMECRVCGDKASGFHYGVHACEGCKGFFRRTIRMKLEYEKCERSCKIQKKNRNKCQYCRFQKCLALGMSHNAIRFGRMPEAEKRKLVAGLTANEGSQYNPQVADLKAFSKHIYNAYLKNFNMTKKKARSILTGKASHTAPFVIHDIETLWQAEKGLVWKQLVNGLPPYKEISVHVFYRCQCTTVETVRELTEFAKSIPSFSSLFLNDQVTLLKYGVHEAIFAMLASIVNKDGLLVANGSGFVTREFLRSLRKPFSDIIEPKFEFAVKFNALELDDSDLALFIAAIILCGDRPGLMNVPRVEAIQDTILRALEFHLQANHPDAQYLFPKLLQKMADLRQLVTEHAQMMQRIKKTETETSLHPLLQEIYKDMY

O=Cc1ccccc1
inactive: outcome [1] | outcome [2] | outcome [3] | Potency [4] | outcome [5] | outcome [6] | outcome [7] | outcome [8] | outcome [9] | outcome [10] | outcome [11] | outcome [12] | outcome [13] | Potency [14] | outcome [15] | Potency [16] | activation [17] -1.64% | Potency [18] | outcome [19] | Potency [20] | outcome [22]
10.9%: max response [21]
